# Measured values reported in the supplement of paper PMC8728848.
# About 410 targets per protein were measured; listed, in parts, are those with the strongest signals and a random draw of the rest.
# Key:
# Assay in all cases: glycan array binding signal (z-score within array); higher = stronger binding
# [1] = system: Gal(b1-2)Gal; settings: glycan notation: IUPAC condensed, linker removed
# In short: (§1)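 Columns mapping to the same glycan were averaged after glycan names were converted to IUPAC-condensed notation. The data come from 3228 arrays in the Consortium for Functional Glycomics database, limited to those with an available protein sequence. Binding is reported as a within-array Z-score averaged across arrays of one protein sequence and across linkers.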
# [2] = system: Gal(b1-3)GalNAc(a1-3)[Fuc(a1-2)]Gal(b1-4)GlcNAc; settings: glycan notation: IUPAC condensed, linker removed
# In short: as §1
# [3] = system: Gal(a1-4)GlcNAc; settings: glycan notation: IUPAC condensed, linker removed
# In short: as §1
# [4] = system: Gal(a1-4)Gal(b1-4)Glc; settings: glycan notation: IUPAC condensed, linker removed
# In short: as §1
# [5] = system: Gal(b1-3)Gal(b1-4)GlcNAc(b1-2)Man(a1-3)[Gal(b1-3)Gal(b1-4)GlcNAc(b1-2)Man(a1-6)]Man(b1-4)GlcNAc(b1-4)GlcNAc; settings: glycan notation: IUPAC condensed, linker removed
# In short: as §1
# [6] = system: Gal(b1-3)GalNAc(b1-3)Gal; settings: glycan notation: IUPAC condensed, linker removed; mutation: R125K
# In short: as §1
# [7] = system: Gal(b1-3)GalNAc(b1-3)Gal(b1-4)Glc; settings: glycan notation: IUPAC condensed, linker removed
# In short: as §1
# [8] = system: Gal(a1-4)Gal(b1-4)GlcNAc; settings: glycan notation: IUPAC condensed, linker removed
# In short: as §1
# [9] = system: Gal(a1-6)Glc; settings: glycan notation: IUPAC condensed, linker removed
# In short: as §1
# [10] = system: Gal(b1-3)GalNAc(b1-3)Gal(a1-4)Gal(b1-4)Glc; settings: glycan notation: IUPAC condensed, linker removed
# In short: as §1
# Sequence of PILRb (Mus musculus), Q2YSF2 (Q2YSF2 entry or part of it): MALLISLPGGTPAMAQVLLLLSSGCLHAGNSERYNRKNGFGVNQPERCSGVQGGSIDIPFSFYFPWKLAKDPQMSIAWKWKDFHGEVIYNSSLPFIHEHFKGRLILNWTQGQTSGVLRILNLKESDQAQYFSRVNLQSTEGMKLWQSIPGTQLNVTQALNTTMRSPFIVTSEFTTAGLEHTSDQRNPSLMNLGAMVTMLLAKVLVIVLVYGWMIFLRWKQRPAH
# Sequence of CHI3L1 (Homo sapiens), P36222 (P36222 whole entry): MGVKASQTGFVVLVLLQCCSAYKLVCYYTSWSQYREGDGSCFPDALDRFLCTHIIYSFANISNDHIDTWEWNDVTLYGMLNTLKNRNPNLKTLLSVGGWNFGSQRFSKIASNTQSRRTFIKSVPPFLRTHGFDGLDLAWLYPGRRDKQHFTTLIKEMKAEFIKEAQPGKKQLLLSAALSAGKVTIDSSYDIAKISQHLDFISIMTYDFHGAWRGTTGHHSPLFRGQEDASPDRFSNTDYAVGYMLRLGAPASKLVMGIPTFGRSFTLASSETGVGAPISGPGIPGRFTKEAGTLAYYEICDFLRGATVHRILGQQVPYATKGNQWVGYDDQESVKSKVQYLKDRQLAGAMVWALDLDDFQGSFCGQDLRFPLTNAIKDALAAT
# Sequence of 6RG (Lolium perenne) (chain, as listed by the source): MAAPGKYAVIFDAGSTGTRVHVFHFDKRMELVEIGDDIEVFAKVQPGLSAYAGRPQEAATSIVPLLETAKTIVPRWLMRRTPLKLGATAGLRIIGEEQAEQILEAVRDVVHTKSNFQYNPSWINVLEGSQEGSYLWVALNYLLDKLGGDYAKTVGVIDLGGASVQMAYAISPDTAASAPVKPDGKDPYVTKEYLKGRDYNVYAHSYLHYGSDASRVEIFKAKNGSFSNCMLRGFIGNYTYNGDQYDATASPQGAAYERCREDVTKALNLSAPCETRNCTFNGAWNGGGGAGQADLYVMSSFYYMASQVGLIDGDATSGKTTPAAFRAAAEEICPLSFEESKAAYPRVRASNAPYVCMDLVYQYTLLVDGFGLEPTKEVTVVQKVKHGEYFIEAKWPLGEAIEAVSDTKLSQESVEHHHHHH
# Sequence of C3b (Homo sapiens), P01024 (P01024 23-667): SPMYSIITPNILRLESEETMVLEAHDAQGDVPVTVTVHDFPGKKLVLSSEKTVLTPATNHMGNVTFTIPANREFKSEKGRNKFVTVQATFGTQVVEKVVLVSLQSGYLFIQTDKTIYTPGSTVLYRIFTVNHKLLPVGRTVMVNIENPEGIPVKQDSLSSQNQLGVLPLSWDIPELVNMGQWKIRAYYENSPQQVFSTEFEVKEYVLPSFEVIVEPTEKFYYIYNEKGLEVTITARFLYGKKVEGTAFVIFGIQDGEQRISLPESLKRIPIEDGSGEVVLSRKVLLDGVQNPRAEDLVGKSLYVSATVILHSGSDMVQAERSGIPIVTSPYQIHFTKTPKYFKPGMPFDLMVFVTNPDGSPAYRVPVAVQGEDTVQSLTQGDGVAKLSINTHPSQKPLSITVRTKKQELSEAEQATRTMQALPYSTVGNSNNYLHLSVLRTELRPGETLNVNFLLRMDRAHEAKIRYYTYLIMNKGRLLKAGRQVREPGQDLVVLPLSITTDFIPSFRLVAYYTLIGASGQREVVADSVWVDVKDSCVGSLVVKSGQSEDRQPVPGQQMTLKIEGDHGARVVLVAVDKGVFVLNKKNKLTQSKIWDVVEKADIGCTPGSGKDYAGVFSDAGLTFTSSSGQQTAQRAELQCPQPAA
# Sequence of Regenerating Gene IV (Homo sapiens), Q9BYZ8 (Q9BYZ8 whole entry, looked up): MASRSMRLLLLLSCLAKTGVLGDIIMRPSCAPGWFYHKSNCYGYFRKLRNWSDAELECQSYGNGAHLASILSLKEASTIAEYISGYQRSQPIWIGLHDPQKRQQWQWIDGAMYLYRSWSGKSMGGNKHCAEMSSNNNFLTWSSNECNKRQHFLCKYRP
# Sequence of CHT (Homo sapiens) (chain, as listed by the source): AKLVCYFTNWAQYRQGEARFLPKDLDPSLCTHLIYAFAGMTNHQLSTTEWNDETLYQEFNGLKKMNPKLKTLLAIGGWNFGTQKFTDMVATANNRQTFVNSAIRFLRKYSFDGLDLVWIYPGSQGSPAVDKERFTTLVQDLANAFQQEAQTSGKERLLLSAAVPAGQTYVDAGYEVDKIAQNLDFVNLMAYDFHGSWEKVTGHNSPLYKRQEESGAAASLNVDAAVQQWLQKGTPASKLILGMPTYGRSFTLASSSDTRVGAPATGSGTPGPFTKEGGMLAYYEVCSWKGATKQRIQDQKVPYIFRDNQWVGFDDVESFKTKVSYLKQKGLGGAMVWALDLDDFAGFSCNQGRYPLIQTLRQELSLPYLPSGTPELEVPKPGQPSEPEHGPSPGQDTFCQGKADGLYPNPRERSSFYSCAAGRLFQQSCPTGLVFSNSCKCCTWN
# Sequence of PILRa (Mus musculus), Q2YSF3 (Q2YSF3 entry or part of it): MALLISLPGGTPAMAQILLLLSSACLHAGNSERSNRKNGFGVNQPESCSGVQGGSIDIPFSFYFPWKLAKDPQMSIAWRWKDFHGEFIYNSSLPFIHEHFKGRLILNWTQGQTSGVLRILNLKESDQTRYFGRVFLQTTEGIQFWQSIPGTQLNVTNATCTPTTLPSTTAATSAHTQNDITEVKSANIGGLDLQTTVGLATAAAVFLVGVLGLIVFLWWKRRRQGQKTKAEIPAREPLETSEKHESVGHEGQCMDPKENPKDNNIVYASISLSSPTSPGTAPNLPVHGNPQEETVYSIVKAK
substance,measurement,setting,value
"HARE (Homo sapiens), Q8WWQ8",glycan array binding signal (z-score),[1],-0.074
"PILRa (Mus musculus), Q2YSF3",glycan array binding signal (z-score),[2],-0.192
CHT (Homo sapiens),glycan array binding signal (z-score),"[3]; mutation: D138V, E140I",0.017
"PILRb (Mus musculus), Q2YSF2",glycan array binding signal (z-score),[4],0.026
same,glycan array binding signal (z-score),[1],-0.075
same,glycan array binding signal (z-score),[5],0.382
"Siglec-8 (Homo sapiens), Q9NYZ4",glycan array binding signal (z-score),[4]; mutation: R125K,0.026
same,glycan array binding signal (z-score),[5],-0.073
same,glycan array binding signal (z-score),[6],-0.035
6RG (Lolium perenne),glycan array binding signal (z-score),[4],6.7
same,glycan array binding signal (z-score),[7],6.16
"C3b (Homo sapiens), P01024",glycan array binding signal (z-score),[3],-0.904
"CHI3L1 (Homo sapiens), P36222",glycan array binding signal (z-score),[8],-0.117
same,glycan array binding signal (z-score),[9],-0.088
same,glycan array binding signal (z-score),[1],-0.006
"Regenerating Gene IV (Homo sapiens), Q9BYZ8",glycan array binding signal (z-score),[10],-0.44
